Source: PubChem BioAssay (EPA / NIEHS)
Active and inactive are the calls of the source. Rule for the calls: active = hit-call score of the fitted dose curve at least 0.9, where 1 is the maximum; inactive = score below 0.9.

Experiment: CCTE_Mundy_HCI_Cortical_Synap_Neur_Matur_NeuriteSpotCountPerNeuron: CCTE's Synaptogenesis and Neurite Maturation Assay in rat cortical cells for Neurite Spot Count per Neuron Count, Mundy Lab (AID 2284215)
Method: CCTE_Mundy_HCI_Cortical_Synap&Neurite_Matur is a multiplexed, cell-based-readout assay that uses rat primary cortical cells with measurements taken at 288.33 hours after chemical dosing in a microplate: 96-well plate.CCTE_Mundy_HCI_Cortical_Synap_Neur_Matur_NeuriteSpotCountPerNeuron is one of eight components of the CCTE_Mundy_HCI_Cortical_Synap&Neurite_Matur assay. It measures synaptogenesis and neurite maturation related to number of neurite-associated synapses (synaptophysin puncta) per neuron using High Content Imaging of fluorescently labelled markers.[…] Using a type of morphology reporter, loss -of-signal activity can be used to understand developmental effects.
Cells are plated onto 96 well plates and allowed 2 hr for attachment to the substrate. At days in vitro (DIV) 5, Cytosine Arabinoside (AraC) is added to arrest glial cell growth. Chemicals are dosed and a media change is performed at DIV 7 of differentiation and is continued through DIV 12 when the experiment is terminated. Cells are fixed with […] and Hoechst Dye. Cells are stained using Millipore Mouse anti-MAP2MAB3418 (1:800) and Millipore Rabbit anti-Synaptophysinsc-1750 (1:250) primary antibodies and Alexa Fluor-488 goat anti-mouse and AlexaFluor-546 goat anti-rabbit secondary antibodies to label neuronal cell nuclei, synapses and neurites. A Cellomics ArrayScan VTi HCS Reader is used for automated image acquisition and analysis of neurite outgrowth.
With `CCC[CH2][Sn]([CH2]CCC)([CH2]CCC)[O][Sn]([CH2]CCC)([CH2]CCC)[CH2]CCC` the AC50 was 0.0226 µM (active).
For `[CH3][Hg][Cl]`, the AC50 was 0.576 µM (active).
For `CC1(C)[C@H](C=C(Cl)Cl)[C@H]1C(=O)OCc1c(F)c(F)cc(F)c1F`, the AC50 was 9.68 µM (active).
In the case of `CCOP(=O)(OCC)SCSCC`, the outcome is reported as “inactive”.
For `C[C@H](N)Cc1ccccc1`, the outcome was “inactive”.
In the case of `CC1(C)[C@H](C=C(Cl)Cl)[C@@H]1C(=O)O[C@@H](C#N)c1cccc(Oc2ccccc2)c1`, the outcome is reported as “inactive”.
With `Cc1ccc(OP(=O)(Oc2ccc(C)cc2)Oc2ccc(C)cc2)cc1` (tested in a mixture with another compound) the AC50 was 15 µM (active).
With `CCOP(=O)(Oc1cnc(C(C)(C)C)nc1)OC(C)C` (configuration not stated) the outcome was “inactive”.
In the case of `CCOP(=O)(OCC)OC(Cl)C(Cl)(Cl)Cl` (configuration not stated), the outcome is reported as “inactive”.
For `CC1(C)C(C=C(Cl)c2ccc(Cl)cc2)C1C(=O)OC(C#N)c1ccc(F)c(Oc2ccccc2)c1` (configuration not stated), the AC50 was 72 µM (active).
For `CC1(C)[C@@H](C=C(Cl)Cl)[C@@H]1C(=O)O[C@@H](C#N)c1ccc(F)c(Oc2ccccc2)c1`, the outcome was “inactive”.
For `CN[C@]1(c2ccccc2Cl)CCCCC1=O`, the outcome was “inactive”.
With `O=C(O)CNCP(=O)(O)O` the outcome was “inactive”.
With `C=CCN1CC[C@]23c4c5ccc(O)c4O[C@H]2C(=O)CC[C@@]3(O)[C@H]1C5` the outcome was “inactive”.
In the case of `C[n+]1ccc(-c2cc[n+](C)cc2)cc1`, the AC50 is reported as 0.989 µM (active).
For `COC(=O)[C@H]1[C@@H](OC(=O)c2ccccc2)C[C@@H]2CC[C@H]1N2C`, the outcome was “inactive”.
With `O.O.O.O.O.[Cd+2].[Cd+2].[Cl-].[Cl-].[Cl-].[Cl-]` the AC50 was 1.62 µM (active).
In the case of `Brc1ccc(Oc2ccc(Br)cc2Br)c(Br)c1`, the AC50 is reported as 8.25 µM (active).
For `COP(=O)(OC)SCN1C(=O)c2ccccc2C1=O`, the outcome was “inactive”.
In the case of `CCOP(=O)(OCC)SCSC(C)(C)C`, the outcome is reported as “inactive”.
For `CC(=O)[O-].CC(=O)[O-].O.O.O.[Pb+2]`, the outcome was “inactive”.
For `C#CCN(C)[C@H](C)Cc1ccccc1`, the outcome was “inactive”.
In the case of `[Cd+2].[Cl-].[Cl-]`, the AC50 is reported as 1.19 µM (active).
In the case of `[CH3][Sn]([CH3])[CH3]`, the AC50 is reported as 1.77 µM (active).
In the case of `CC1(C)[C@H](C(=O)O[C@H](C#N)c2cccc(Oc3ccccc3)c2)[C@@H]1C=C(Br)Br`, the AC50 is reported as 7.04 µM (active).
For `CC(=O)[O-].[Tl+]`, the AC50 was 24.4 µM (active).
With `CCOP(=S)(OCC)SCS(=O)C(C)(C)C` (configuration not stated) the outcome was “inactive”.
For `CNC(=N[N+](=O)[O-])NCC1CCOC1` (configuration not stated), the AC50 was 0.00988 µM (active).
With `Cn1nc(C(F)(F)F)c(CS(=O)(=O)C2=NOC(C)(C)C2)c1OC(F)F` the AC50 was 9.92 µM (active).
With `O=[As]O` the AC50 was 5 µM (active).
In the case of `CC1(C)C(C=C(Cl)Cl)C1C(=O)O[C@H](C#N)c1cccc(Oc2ccccc2)c1` (some centres not stated), the AC50 is reported as 10.8 µM (active).
In the case of `CN1C(=O)CN=C(c2ccccc2)c2cc(Cl)ccc21`, the outcome is reported as “inactive”.
